In the supplement of paper PMC8975748:
± gives the standard deviation of the averaged measurements.

Experiments:
[1] = system: Saccharomyces cerevisiae BY4741 SeMeCo community; experiment: z-score of prototroph abundance vs DMSO median; higher = larger share of this subpopulation than in DMSO controls; conditions: 10 µM; 24 h; SM minimal medium; subpopulation (auxotrophy): Prototroph
In short: (§1)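 Automated confocal microscopy of paraformaldehyde-fixed cells was used to follow a Saccharomyces cerevisiae BY4741 community carrying four plasmids, each restoring one auxotrophy and encoding a distinct fluorescent protein. The community was pre-grown overnight to OD600 1.0, diluted to 0.3, and added at 70 µl to 384-well plates acoustically predosed with library drugs (10 µM final) for 24 h of growth in minimal SM medium. Single-auxotroph fluorescent strains set thresholds and autofluorescence correction, and each subpopulation's abundance was scored as a z-score against the vehicle-well median.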

[2] = system: Saccharomyces cerevisiae BY4741 SeMeCo community; experiment: z-score of subpopulation abundance vs DMSO median, subpopulation auxotrophic for M; higher = larger share of this subpopulation than in DMSO controls; conditions: 10 µM; 24 h; SM minimal medium; subpopulation (auxotrophy): M
In short: as §1

[3] = system: Saccharomyces cerevisiae BY4741 SeMeCo community; experiment: z-score of subpopulation abundance vs DMSO median, subpopulation auxotrophic for L; higher = larger share of this subpopulation than in DMSO controls; conditions: 10 µM; 24 h; SM minimal medium; subpopulation (auxotrophy): L
In short: as §1

[4] = system: Saccharomyces cerevisiae BY4741 SeMeCo community; experiment: z-score of subpopulation abundance vs DMSO median, subpopulation auxotrophic for U; higher = larger share of this subpopulation than in DMSO controls; conditions: 10 µM; 24 h; SM minimal medium; subpopulation (auxotrophy): U
In short: as §1

[5] = system: Saccharomyces cerevisiae BY4741 SeMeCo community; experiment: z-score of subpopulation abundance vs DMSO median, subpopulation auxotrophic for H; higher = larger share of this subpopulation than in DMSO controls; conditions: 10 µM; 24 h; SM minimal medium; subpopulation (auxotrophy): H
In short: as §1

[6] = system: Saccharomyces cerevisiae BY4741 SeMeCo community; experiment: z-score of subpopulation abundance vs DMSO median, subpopulation auxotrophic for LU; higher = larger share of this subpopulation than in DMSO controls; conditions: 10 µM; 24 h; SM minimal medium; subpopulation (auxotrophy): LU
In short: as §1

[7] = system: Saccharomyces cerevisiae BY4741 SeMeCo community; experiment: z-score of subpopulation abundance vs DMSO median, subpopulation auxotrophic for LM; higher = larger share of this subpopulation than in DMSO controls; conditions: 10 µM; 24 h; SM minimal medium; subpopulation (auxotrophy): LM
In short: as §1

[8] = system: Saccharomyces cerevisiae BY4741 SeMeCo community; experiment: z-score of subpopulation abundance vs DMSO median, subpopulation auxotrophic for HM; higher = larger share of this subpopulation than in DMSO controls; conditions: 10 µM; 24 h; SM minimal medium; subpopulation (auxotrophy): HM
In short: as §1

[9] = system: Saccharomyces cerevisiae BY4741 SeMeCo community; experiment: z-score of subpopulation abundance vs DMSO median, subpopulation auxotrophic for HU; higher = larger share of this subpopulation than in DMSO controls; conditions: 10 µM; 24 h; SM minimal medium; subpopulation (auxotrophy): HU
In short: as §1

[10] = system: Saccharomyces cerevisiae BY4741 SeMeCo community; experiment: z-score of subpopulation abundance vs DMSO median, subpopulation auxotrophic for UM; higher = larger share of this subpopulation than in DMSO controls; conditions: 10 µM; 24 h; SM minimal medium; subpopulation (auxotrophy): UM
In short: as §1

[11] = system: Saccharomyces cerevisiae BY4741 SeMeCo community; experiment: z-score of subpopulation abundance vs DMSO median, subpopulation auxotrophic for HL; higher = larger share of this subpopulation than in DMSO controls; conditions: 10 µM; 24 h; SM minimal medium; subpopulation (auxotrophy): HL
In short: as §1

[12] = system: Saccharomyces cerevisiae BY4741 SeMeCo community; experiment: z-score of subpopulation abundance vs DMSO median, subpopulation auxotrophic for HLU; higher = larger share of this subpopulation than in DMSO controls; conditions: 10 µM; 24 h; SM minimal medium; subpopulation (auxotrophy): HLU
In short: as §1

[13] = system: Saccharomyces cerevisiae BY4741 SeMeCo community; experiment: z-score of subpopulation abundance vs DMSO median, subpopulation auxotrophic for HLM; higher = larger share of this subpopulation than in DMSO controls; conditions: 10 µM; 24 h; SM minimal medium; subpopulation (auxotrophy): HLM
In short: as §1

[14] = system: Saccharomyces cerevisiae BY4741 SeMeCo community; experiment: z-score of subpopulation abundance vs DMSO median, subpopulation auxotrophic for HUM; higher = larger share of this subpopulation than in DMSO controls; conditions: 10 µM; 24 h; SM minimal medium; subpopulation (auxotrophy): HUM
In short: as §1

[15] = system: Saccharomyces cerevisiae BY4741 SeMeCo community; experiment: z-score of subpopulation abundance vs DMSO median, subpopulation auxotrophic for LUM; higher = larger share of this subpopulation than in DMSO controls; conditions: 10 µM; 24 h; SM minimal medium; subpopulation (auxotrophy): LUM
In short: as §1

[16] = system: Saccharomyces cerevisiae BY4741 SeMeCo community; experiment: z-score of subpopulation abundance vs DMSO median, subpopulation auxotrophic for HLUM; higher = larger share of this subpopulation than in DMSO controls; conditions: 10 µM; 24 h; SM minimal medium; subpopulation (auxotrophy): HLUM
In short: as §1

[17] = system: Saccharomyces cerevisiae BY4741 SeMeCo community; experiment: mean cell size (pixel area) (pixels); higher = larger cells; conditions: 10 µM; 24 h; SM minimal medium
In short: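 Drug was acoustically predosed into 384-well plates to a final 10 µM in SM medium, and each well received 70 µl of Saccharomyces cerevisiae BY4741 diluted to OD600 = 0.3 from an overnight preculture at OD600 = 1.0. This four-plasmid fluorescent community carries one fluorescent marker per plasmid, and each plasmid complements one auxotrophy. After 24 h, the cells were fixed with paraformaldehyde and imaged by automated confocal microscopy, and Harmony analysis yielded mean cell pixel area per well. Each value is averaged over 3 replicates. Same SeMeCo high-content imaging drug screen: Selleck FDA-approved drugs at 10 µM, 24 h in SM medium, 384-well plates, 3 replicates.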

O=C(O)c1cccnc1Nc1cccc(C(F)(F)F)c1 [Niflumic acid]
z-score of prototroph abundance [1]: -0.15
z-score of subpopulation abundance [2]: 0.7
z-score of subpopulation abundance [3]: -0.68
z-score of subpopulation abundance [4]: 0.51
z-score of subpopulation abundance [5]: -0.77
z-score of subpopulation abundance [6]: 0.28
z-score of subpopulation abundance [7]: -0.15
z-score of subpopulation abundance [8]: -0.03
z-score of subpopulation abundance [9]: -0.46
z-score of subpopulation abundance [10]: -0.28
z-score of subpopulation abundance [11]: -0.39
z-score of subpopulation abundance [12]: -0.64
z-score of subpopulation abundance [13]: 0.59
z-score of subpopulation abundance [14]: -0.49
z-score of subpopulation abundance [15]: 0.4
z-score of subpopulation abundance [16]: -0.43

CCC(=O)Oc1ccc2c(c1)CCC1C2CCC2(C)C(OC(=O)CC)CCC12 (stereo not drawn) [Estradiol dipropionate(17-Beta-Estradiol-3,17-Dipropionate)]
z-score of prototroph abundance [1]: 0.27
z-score of subpopulation abundance [2]: 0.21
z-score of subpopulation abundance [3]: -1.37
z-score of subpopulation abundance [4]: 0.61
z-score of subpopulation abundance [5]: -1.21
z-score of subpopulation abundance [6]: -0.67
z-score of subpopulation abundance [7]: -0.31
z-score of subpopulation abundance [8]: -0.18
z-score of subpopulation abundance [9]: 0.2
z-score of subpopulation abundance [12]: -0.61
z-score of subpopulation abundance [13]: -0.83
z-score of subpopulation abundance [14]: -0.16
z-score of subpopulation abundance [15]: -0.6
z-score of subpopulation abundance [16]: -1.07

Cc1onc(-c2ccccc2)c1-c1ccc(S(N)(=O)=O)cc1 [Valdecoxib]
mean cell size [17]: 12.3 ± 0.17
z-score of prototroph abundance [1]: 1
z-score of subpopulation abundance [2]: -0.21
z-score of subpopulation abundance [3]: 0.01
z-score of subpopulation abundance [6]: -0.06
z-score of subpopulation abundance [9]: -0.23
z-score of subpopulation abundance [11]: -0.64
z-score of subpopulation abundance [12]: -0.52
z-score of subpopulation abundance [13]: -0.74
z-score of subpopulation abundance [14]: -0.83
z-score of subpopulation abundance [15]: -0.21
z-score of subpopulation abundance [16]: -0.56

Cc1onc(-c2c(Cl)cccc2Cl)c1C(=O)N[C@@H]1C(=O)N2[C@@H]1SC(C)(C)[C@@H]2C(=O)O [Dicloxacillin Sodium]
z-score of prototroph abundance [1]: 0.04
z-score of subpopulation abundance [2]: -0.23
z-score of subpopulation abundance [3]: 1.32
z-score of subpopulation abundance [4]: -0.31
z-score of subpopulation abundance [5]: 0.19
z-score of subpopulation abundance [6]: 0.85
z-score of subpopulation abundance [7]: 0.35
z-score of subpopulation abundance [8]: -0.31
z-score of subpopulation abundance [9]: -0.23
z-score of subpopulation abundance [10]: -0.45
z-score of subpopulation abundance [11]: -0.68
z-score of subpopulation abundance [12]: -0.51
z-score of subpopulation abundance [13]: -0.56
z-score of subpopulation abundance [14]: -0.11
z-score of subpopulation abundance [15]: 0.88
z-score of subpopulation abundance [16]: 1.07

COc1ccc2c(c1)c(CC(=O)OCC(=O)O)c(C)n2C(=O)c1ccc(Cl)cc1 [Acemetacin]
z-score of prototroph abundance [1]: -0.16
z-score of subpopulation abundance [2]: 0.01
z-score of subpopulation abundance [3]: -1.06
z-score of subpopulation abundance [4]: -0.02
z-score of subpopulation abundance [5]: 0.66
z-score of subpopulation abundance [6]: 0.16
z-score of subpopulation abundance [7]: -0.54
z-score of subpopulation abundance [8]: 0.71
z-score of subpopulation abundance [9]: 0.77
z-score of subpopulation abundance [11]: 0.11
z-score of subpopulation abundance [12]: -0.64
z-score of subpopulation abundance [13]: -0.3
z-score of subpopulation abundance [14]: 0.69
z-score of subpopulation abundance [15]: -0.15
z-score of subpopulation abundance [16]: -0.61

CCCCC(=O)O[C@H]1CC[C@H]2[C@@H]3CCc4cc(O)ccc4[C@H]3CC[C@]12C [Estradiol valerate]
z-score of prototroph abundance [1]: 0.39
z-score of subpopulation abundance [2]: 0.23
z-score of subpopulation abundance [3]: -0.51
z-score of subpopulation abundance [4]: 0.05
z-score of subpopulation abundance [5]: -0.49
z-score of subpopulation abundance [6]: -0.16
z-score of subpopulation abundance [7]: -0.71
z-score of subpopulation abundance [8]: -0.23
z-score of subpopulation abundance [9]: -0.05
z-score of subpopulation abundance [11]: -0.58
z-score of subpopulation abundance [12]: 0.43
z-score of subpopulation abundance [13]: -0.87
z-score of subpopulation abundance [14]: 0.19
z-score of subpopulation abundance [15]: -0.45
z-score of subpopulation abundance [16]: -0.75

Cc1ccc(-c2cc(C(F)(F)F)nn2-c2ccc(S(N)(=O)=O)cc2)cc1 [Celecoxib]
mean cell size [17]: 12.5 ± 0.15
z-score of prototroph abundance [1]: 0.84
z-score of subpopulation abundance [2]: -0.11
z-score of subpopulation abundance [3]: 0.82
z-score of subpopulation abundance [4]: -0.79
z-score of subpopulation abundance [5]: 0.01
z-score of subpopulation abundance [6]: -0.19
z-score of subpopulation abundance [9]: -0.62
z-score of subpopulation abundance [11]: -0.61
z-score of subpopulation abundance [12]: -0.86
z-score of subpopulation abundance [13]: -0.37
z-score of subpopulation abundance [14]: -0.8
z-score of subpopulation abundance [15]: -0.48
z-score of subpopulation abundance [16]: -0.44
